# Source: PubChem (National Center for Advancing Translational Sciences (NCATS))
# KB-V1 MDR tox: kills drug-selected multidrug resistant KB-V1 cells; KB-V1 MDR cells viability, CellTiter-Glo, 72 h; Potency, µM (series often up to 46.1 µM), actives largely listed as cytotoxic; actives 3.4% (n = 400,000); AID 1347076; note: potency is the fitted concentration of half-maximal effect; % is set by controls: 0 for no effect and ±100 for the full control effect; nearly all actives have a fitted effect of over 60% in size
#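 Cytotoxicity toward P-gp-expressing KB-V1 cells was determined as loss of CellTiter-Glo luminescence after 72 h at 37 degrees C. Compounds were tested in quantitative HTS format across a concentration range, with curves fitted to normalized data.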
# IL1B secr inh: inflammasome signaling inhibition, IL-1 beta readout | THP-1 LPS/ATP IL-1B secretion, AlphaLISA, 16 h; active compounds read low | activity change, % at 57.5 µM | actives 4.7% (n = 360,000); in the data active = activity change below about -50%; inconclusive = mostly about -30% to -49%; note: % is set by controls: 0 for no effect and ±100 for the full control effect
#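 Secreted IL-1B measured by AlphaLISA bead assay after 16 h compound exposure of THP-1 cells; compounds (final up to 57.5 uM) added 1 h before LPS (250 ng/mL) and ATP (1.25 mM) stimulation; lower signal means less secretion.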
# SW480 rerep: DNA re-replication induction in SW480 cells. SW480 DNA re-replication, Hoechst DNA content imaging, 48 h. Potency, µM (doses to about 46.1 µM), for inactives: at the top dose re-replication activation, usual class: activators. AID 624297. actives 1.8% (n = 340,000); note: potency is the fitted concentration of half-maximal effect; % of control where 0% means no effect; nearly all actives have a fitted effect of over 55% in size
#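 SW480 cells exposed to compounds for 48 hr at 37 C, 5% CO2, then Hoechst-stained 40 min. Nuclear DNA content imaged by fluorescence scanning (405 nm excitation, 500-530 nm emission); re-replication scored as increased high-intensity nuclei.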
# MCF10A rerep: induces DNA re-replication in MCF 10a normal breast cells; MCF 10A DNA re-replication, Hoechst nuclear intensity, 48 h; Potency, µM (top dose mostly 46.1 µM), for the others: at the top dose activity, positive = re-replication, hits mostly activators; actives 2.9% (n = 350,000); note: potency is the fitted concentration of half-maximal effect; % of control where 0% means no effect; nearly all actives have a fitted effect of over 50% in size
# KB-3-1 cytotox: kills parental KB-3-1 adenocarcinoma cells; Potency, µM (top dose mostly 46.1 µM), most hits filed as cytotoxic; KB-3-1 viability, CellTiter-Glo ATP luminescence, 72 h; actives 1.4% (n = 400,000); note: potency is the fitted concentration of half-maximal effect; % is set by controls: 0 for no effect and ±100 for the full control effect; nearly all actives have a fitted effect of over 60% in size
#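 Here the drug-naive KB-3-1 line serves as comparator for MDR sub-line selectivity; cells received compound titrations, 72 h at 37 °C, then CellTiter-Glo readout.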
# Numbers without * were called inactive; i = inactive; ? = inconclusive; · = no result given; ! = not active in a repeat; [ ] = remark or other dose. Only some compounds are listed: those with a hit (about 9.9% of all), similar ones and a draw of the others. Unless noted, calls come from the whole dose curve; as a rule, active = well fitted curve in the direction sought with a large enough effect; inconclusive = small, poorly fitted or top-dose-only effect, or another doubt; inactive = no such curve, though single readings can be large; an effect the other way counts as inactive or inconclusive.
SMILES,KB-V1 MDR tox,IL1B secr inh,SW480 rerep,MCF10A rerep,KB-3-1 cytotox
COc1ccc(NC(=O)C2CC3C=CC2C3)c([N+](=O)[O-])c1 (stereo not given),20.6µM*,-3.3,1.5%,12.0%,i
CN1CCN(C(=O)c2ccc(CN3CCOCC3)cc2)CC1,i,-7.6,-2.4%,13.3%,i
CCOC(=O)C1C(=O)C=C(c2ccc(C)cc2)CC1c1ccc([N+](=O)[O-])cc1 (stereo not given),7.31µM*,4.2,-20.5%,-0.8%,i
CN(CC(=O)Nc1ccc(N2CCOCC2)cc1)CC(=O)Nc1ccccc1C#N,?,1.7,-8.6%,?,i
O=[N+]([O-])c1ccc(N=Nc2ccc(O)cc2O)cc1,i,-92.2*,?,?,?
O=C(CNc1ccccc1)Nc1cccc2ccccc12,i,-17.4,-1.6%[9.22 µM],1.9%,i
COc1ccc(-c2nc3ccccc3o2)cc1NC(=O)COc1c(C)cc(Cl)cc1Cl,i,·,·,·,?
COc1ccc(-n2nc(C(=O)Nc3ccccn3)c3c4ccccc4n(C)c3c2=O)cc1,i,·,·,·,i
O=C1CCCc2c1nc(-c1ccc([N+](=O)[O-])cc1)n2O,i,·,33.6%,23.1µM*,i
O=C(Nc1c(F)cccc1F)c1cnc(N2CCN(c3ccccn3)CC2)c2ccccc12,10.3µM*,?,15.5%,19.7%,?
COc1ccc(NC(=O)Cn2nnc(-c3ccc(CN4CCOCC4)cc3)n2)c(OC)c1,20.6µM*,-15.2,-1.6%,8.6%,i
Cc1ccc(C(=O)NNC(=O)CCCN2C(=O)/C(=C/c3ccccc3Cl)SC2=S)cc1,i,-106.9*,-161.7%,22.0%,i
COc1ccc(S(=O)(=O)Nc2ccccc2N2CCOCC2)cc1OC,23.1µM*,14.3,-5.9%,-5.2%,i
COc1ccc(C2=C(C)C(N3CCC(C(=O)Nc4ccccc4F)CC3)=NS2(=O)=O)cc1,i,·,·,·,i
Cn1c(=O)c2c(nc(NCCO)n2CCc2ccccc2)n(C)c1=O,i,-5.2,-15.8%,-3.7%,20.6µM*
COc1ccc2c(-c3ccccc3)cc(SCC(=O)NC3CCS(=O)(=O)C3)nc2c1 (stereo not given),i,-82.2*,-2.9%,0.6%,i
O=C(NNC(=O)c1ccccc1OCc1ccc(F)cc1)c1ccccc1O,·,36.9,3.26µM*,-3.3%,·
CN1C(=O)/C(=C/c2ccccc2Cl)Sc2ccc(C(=O)N3CCCC3)cc21,i,-10.9,-7.9%,18.4µM*,i
CCc1cccc(NC(=O)CSc2nc(C)cs2)c1,i,31.8,·,·,i
NNC(=O)Cc1cccc2ccc(Cl)cc12,i,9.8,·,·,i
c1ccc(COc2ccc(OCCCCN3CCCC3)cc2)cc1,?,-6.9,3.4%,?,i
CCN(CC)CCN(Cc1cc2cc(C)c(C)cc2[nH]c1=O)C(=S)NCc1ccco1,i,-141.9*,0.9%,0.1%,i
CCOc1cc(NC(=O)c2ccco2)c(OCC)cc1NC(=O)c1ccco1,i,16.7,-1.6%,?,i
Cc1cccc(NC(=O)CSc2nc3ccccc3c3nc(CCc4c(C)n[nH]c4C)nn23)c1,23.1µM*!,-10.0,?,7.31µM*,?
COc1ccccc1N(C)S(=O)(=O)c1ccc(C(=O)N2CCCc3ccccc32)cc1,i,-10.9,18.0%,?,i
SMILES,KB-V1 MDR tox,IL1B secr inh,SW480 rerep,MCF10A rerep,KB-3-1 cytotox
CN(C)c1ccc(-c2nc3ccccc3n2C)cc1,?,-66.3*,?,-15.5%,?
COc1cc(CN2CCNC(=O)C2CC(=O)N(C)CCCN2CCOCC2)cc(OC)c1 (stereo not given),?,-2.7,-5.8%,-8.0%,i
COc1ccc(C(=O)c2coc3ccc(O)c(CN4CCCC4)c23)cc1,i,-22.9,-3.7%,6.5%,i
COc1ccc(-c2noc(-c3ccccc3C(=O)NCc3ccco3)n2)cc1OC,3.66µM*,?,-3.8%,?,i
O=C(CSc1nnc(-c2ccc3c(c2)OCO3)o1)Nc1ncc(Cl)cc1Cl,?,-4.4,?,13µM*,i
CCOc1ccc2nc(NC(=O)c3ccoc3C)sc2c1,8.2µM*,?,-4.6%[9.22 µM],20.7%,10.3µM*
CCOC(=O)c1[nH]c(C)c(C(=O)N(C)Cc2ccccc2)c1C,16.4µM*,-3.9,-3.5%,0.2%,i
CC1=NN(c2ccccc2)C(=O)C1=Cc1ccccc1,?,-20.5,·,·,i
COc1cc(NC(=O)c2oc3ccccc3c2C)ccc1NC(=O)c1ccco1,i,-2.8,1.2%,18.4µM*,i
CC(=O)c1cccc(NC(=O)C2Cc3c(-c4cccc(C(C)=O)c4)ccnc3O2)c1 (stereo not given),20.6µM*,-0.1,·,·,i
CCOc1ccccc1NC(=O)c1ccc(C(=O)Nc2ccccc2OCC)cc1,?,·,·,·,i
CCc1cccc(NC(=O)CN(C)S(=O)(=O)c2ccc3c(c2)CCCN3C(C)=O)c1,i,·,·,·,i
Cc1ccc(-c2nc3ncccc3o2)cc1NC(=O)c1ccc2c(c1)OCO2,i,-0.9,-3.5%,0.9%,i
COc1ccc(N2CCN(C(c3cccs3)C(C)NS(=O)(=O)c3ccccc3)CC2)cc1 (stereo not given),?,-3.6,-4.2%,?,20.6µM*
O=C(N[C@@H]1c2ccccc2CC[C@@H]1OCc1ccccc1)c1ccc(C(F)(F)F)cc1,i,41.7,-1.1%,-0.6%,i
CN(CC(=O)Nc1ccccc1Br)C(=O)c1cc(S(=O)(=O)N(C)C)ccc1N1CCCC1,i,-16.8,-2.9%,10.0%,i
CCc1cccc(NC(=O)c2cn3c4c(ccc(Cl)c4c2=O)OC(C)C3)c1 (stereo not given),i,·,·,·,i
COc1ccc(C(=O)Cn2c(C(C)=O)nc3ccccc32)cc1,3.26µM*,13.4,3.4%,13.3%,?
COc1ccc(NC(=O)C23CC4CC(C2)CC(n2cnc(Br)n2)(C4)C3)cc1Cl,9.2µM*,12.7,-1.6%,7.1%,i
O=S(c1ccc2ccccc2c1)c1cnns1 (stereo not given),?,-111.0*,?,13µM*,i
CCc1nc2c(OCCn3cccc3)cccn2c1N(C)C(=O)c1ccccc1F,i,-7.2,·,·,i
CCn1c(NC(=O)C(C)C)c2ccccc2nc1=O,i,23.3,-13.6%,-0.6%,i
COc1ccccc1NC(=O)CSc1nc2n[nH]c(C)c2c(=N)n1-c1ccccc1Cl,16.4µM*,-7.6,24.9%,?,?
O=C(c1cc2nc(-c3ccccc3)cc(C(F)(F)F)n2n1)N1CCN2CCCC2C1 (stereo not given),i,?,-0.2%,1.6%,i
C/C(N)=C(/C#N)C(=O)COC(=O)[C@@H](NC(=O)c1ccccc1Cl)C(C)C,i,45.4,-56.1%,2.06µM*,i
